Source: PubChem BioAssay
Cruzain Triton = blocks cruzain activity in presence of Triton detergent; purified cruzain, Z-FR-AMC fluorescence, 0.01% Triton; Potency, µM, for inactives: max response, negative = inhibition, usual class: inhibitors; hit rate 0.43% among 200,000; P25779; AID 1478;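 note: plate controls were neutral wells for no effect and buffer without enzyme for full effect; nearly all actives have a fitted effect of over 40% in size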
Target sequence (P25779 123-467 limits assumed): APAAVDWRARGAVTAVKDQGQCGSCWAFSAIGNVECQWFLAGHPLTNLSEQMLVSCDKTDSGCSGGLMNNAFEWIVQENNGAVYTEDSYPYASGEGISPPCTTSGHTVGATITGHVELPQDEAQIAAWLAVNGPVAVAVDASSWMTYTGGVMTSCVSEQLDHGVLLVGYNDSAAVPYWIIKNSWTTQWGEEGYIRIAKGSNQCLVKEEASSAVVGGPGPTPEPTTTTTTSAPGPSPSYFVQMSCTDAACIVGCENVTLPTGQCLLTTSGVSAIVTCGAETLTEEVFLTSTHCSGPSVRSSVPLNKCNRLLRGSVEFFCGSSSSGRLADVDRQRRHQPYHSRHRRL
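Sodium acetate buffer (100 mM, pH 5.5) containing 5 mM DTT and 0.01% Triton X-100 hosted 1.5 nM cruzain and test compound for 15 min at room temperature. Cleavage of 2 uM Z-FR-AMC was then tracked by fluorescence.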
Cruzain noTriton = cruzain (T. cruzi) inhibition without detergent. purified cruzain, Z-FR-AMC fluorescence, no detergent. AID 1476. Potency, µM, without a hit: max response, negative = inhibition, usual class: inhibitors. hit rate 2.3% among 200,000;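 note: plate controls were enzyme without inhibitor for no effect and buffer without enzyme for full effect; nearly all actives have a fitted effect of over 40% in size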
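Detergent-free condition (0.00005% Triton X-100) in acetate buffer pH 5.5 with DTT. 1.5 nM enzyme and compound were pre-mixed 15 min, then 2 uM Z-FR-AMC substrate added; reaction progress from fluorescence change between first and third reads (60 s).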
Numbers without * were called inactive; u = inconclusive. Compounds with a hit are over-represented: about 2.4% of the library has one in this group of screens. Calls come from the whole dose curve; as a rule, active = well fitted curve in the direction sought with a large enough effect; inconclusive = small, poorly fitted or top-dose-only effect, or another doubt; inactive = no such curve, though single readings can be large; an effect the other way counts as inactive or inconclusive. Potency is the fitted concentration of half-maximal effect.

SMILES | Cruzain Triton | Cruzain noTriton
Cc1ccc(NC(=O)C2CC(=O)N/C(=N/N=C/c3ccco3)S2)cc1C (configuration not stated) | -3% | 13µM*
Oc1ccc(N=C/C=C/c2cccc(Br)c2)cc1-c1nc2ccccc2s1 | -6% | 20µM*
CN1CCC[C@H](C(=O)OCC(=O)[C@]2(O)CC[C@@H]3[C@H]4CCC5=CC(=O)CC[C@@]5(C)[C@H]4[C@@H](O)C[C@]32C)C1 | 0% | -10%
Cc1cc(C)c2oc(-c3ccc(NC(=O)c4cc(Br)ccc4Cl)cc3)nc2c1 | -1% | 2.5µM*
CCOC(=O)c1ccc2c(c1)N(Cc1ccc(F)cc1Cl)C(=O)c1ccccc1S2(=O)=O | 1% | 10µM*
CCCN1CCN(c2ncc3c(n2)CCN(Cc2ccc(OC)c(OC)c2OC)C3)CC1 | 1% | 5%
O=C(c1cc(C(F)(F)F)cc(C(F)(F)F)c1)N1CCC2(CC1)CCN(c1ncccn1)CC2 | -6% | u
Cc1cc2c(cc1S(=O)(=O)N1CCC(C(N)=O)CC1)OCC(=O)N2 | 5% | 2%
Cc1ccc(C(=O)Nc2ccccc2C(=O)O)cc1S(=O)(=O)N1CCCCCC1 | -10% | -6%
CCc1ccc(/C=C(\Cl)c2nc3cc(Cl)ccc3c(=O)[nH]2)cc1 | 0% | 10µM*
CC(C)[C@@H](CC(=O)N[C@@H]1CCNC[C@H]1C(=O)N[C@H](CC(=O)N[C@@H](CCC(=O)O)CC(=O)O)Cc1ccccc1)NC(=O)C[C@H](Cc1c[nH]c2ccccc12)NC(=O)[C@@H]1CCCC[C@H]1N | 0% | 22%
COc1ccccc1CNC(=O)CSc1nnc(C)c2c(C)n(-c3ccccc3)nc12 | -6% | -3%
Cc1ccc(OCCSc2nnc(NC(=O)c3ccco3)s2)cc1 | 4% | 25µM*
CCc1ccc(NC(=O)CN2CCN(Cc3ccccc3)S2(=O)=O)cc1 | -6% | -2%
CC(=O)C1(C)CC2=C(CCCC2(C)C)CC1C (configuration not stated) | -3% | -1%
O=C1CC(SCc2nc3ccccc3[nH]2)C(=O)N1c1cccc(Cl)c1 (configuration not stated) | -12% | 16µM*
CCOC(=O)c1ccc(NC(=O)c2noc3c2CCCC3)cc1 | -8% | 6%
CCOC(=O)c1cc2c(=O)n3ccccc3nc2n(CC2CCCO2)c1=NC(=O)c1cccc(C)c1 (configuration not stated) | -1% | -13%
CCc1nnc(NS(=O)(=O)c2ccc(NC(=S)NC(=O)c3ccccc3)cc2)s1 | -12% | -2%
Cc1ccc(Cl)cc1Nc1nc(-c2sc(NC(=O)c3ccco3)nc2C)cs1 | -3% | 25µM*
O=C(Nc1ccc(N2CCCC2)c(Cl)c1)c1cccc(-c2cc3ccccc3oc2=O)c1 | -2% | 4µM*
Cc1csc(NC(=O)CSc2nnc(C)s2)n1 | 0% | -11%
CCOc1ccc(NC(=O)C(C)n2c(=O)cc(-c3ccccc3)c3c(C)nn(C)c32)cc1 (configuration not stated) | -1% | -6%
CCOC(=O)c1ccccc1NC(=O)c1sc2ccccc2c1Cl | -1% | 5%
Cc1cccc(CS(=O)(=O)c2nnc([C@H](Cc3ccccc3)NC(=O)OC(C)(C)C)o2)c1 | 16µM* | 16µM*
SMILES | Cruzain Triton | Cruzain noTriton
N=C(N)c1ccc(N2CCN(C3CCN(CC(=O)O)CC3)CC2)cc1 | -5% | 10%
CCn1c(=O)c2c(nc3n2CCN3c2ccc(OC)cc2)n(C)c1=O | 0% | -5%
CN(c1ccccc1)S(=O)(=O)c1ccc(NC(=O)c2ccc(-c3ccccc3)cc2)cc1 | 3% | 25µM*
COc1ccccc1NC(=O)c1cc(Cl)ccc1NC(=O)c1ccco1 | -3% | 3%
O=c1oc2ccc(Br)cc2cc1-c1csc(-c2ccc(Cl)cc2)n1 | 2% | -6%
CCCSc1nc2c(cnn2-c2ccc(C)c(C)c2)c(=O)[nH]1 | 0% | -22%
COc1ccc(-n2c(C)nn(C)c2=O)cc1 | 11% | -3%
CCOc1cc(C2Sc3ccccc3NC3=C2C(=O)c2ccccc23)ccc1O (configuration not stated) | -6% | -5%
COC(=O)c1cc(Cl)ccc1NC(=O)CSc1ncc(S(=O)(=O)c2ccc(Br)cc2)c(=O)[nH]1 | 25µM* | u
Cc1ccc([N+](=O)[O-])cc1-c1ccc(/C=N\n2nnnc2N)o1 | -10% | 0%
O=C(CSc1nnc(-c2ccccc2)c(-c2ccccc2)n1)Nc1ncc(Cl)cc1Cl | -11% | 32µM*
COc1ccc(C(C)=O)cc1CSc1nc2ccccc2c(=O)n1-c1ccccc1C | -10% | u
O=C(CCN1C(=O)/C(=C/c2ccc3c(c2)OCO3)SC1=S)Nc1ccccc1 | -5% | 7.9µM*
O=C1CCNc2ccc(-c3ccccc3)cc21 | -5% | 20µM*
O=C(/C=C\Nc1cccc(F)c1)c1ccc2c(c1)OCO2 | 2% | 25µM*
COc1ccc2cc3cc(C(=O)NCCc4ccc(OC)c(OC)c4)oc3nc2c1 | -16% | u
CCOC(=O)C(C)Sc1nc(-c2ccccc2)ccc1C#N (configuration not stated) | -9% | -7%
Cc1ccc(N2CCN(c3nc4ccc(C(=O)c5ccccc5)cc4n4cnnc34)CC2)c(C)c1 | -2% | 4%
C/C(=N\NC(=O)c1ccc(CN2CCOCC2)cc1)c1cccc([N+](=O)[O-])c1 | 1% | -9%
CCN(CC)C(=O)C1CCCN(c2ncnc3c2c(-c2ccccc2)cn3-c2cccc(C)c2)C1 (configuration not stated) | -2% | u
Cc1ccc(OCc2nnc(NC(=O)Cc3cccs3)s2)cc1 | 4% | u
COc1ccc(-c2c(C)cc3oc(=O)cc(-c4ccccc4)c3c2C)cc1 | -2% | 32µM*
COc1cn(CC(=O)Nc2cc(C)cc(C)c2)c(CN2CCCCC2)cc1=O | 1% | -8%
Fc1ccccc1OCc1nc(-c2ccc(-n3cccc3)cc2)no1 | -4% | -15%
N#CCC(=N)N1CCN(c2ccccc2Cl)CC1 | -3% | 25µM*
SMILES | Cruzain Triton | Cruzain noTriton
Cc1cc(C)c(S(=O)(=O)NCCS(=O)(=O)N2CCN(c3ccccc3)CC2)c(C)c1 | -8% | -10%
N#CCCCS(=O)(=O)c1nnnn1-c1ccc(F)cc1Br | 3% | 0%
CCc1ccccc1NC(=O)CSc1ncc(S(=O)(=O)c2ccc(C(C)C)cc2)c(N)n1 | -4% | -16%
COc1ccccc1NC(=O)C1CCN(S(=O)(=O)c2ccc3[nH]c4c(c3c2)CCCCC4)CC1 | -3% | 20µM*
CC1(C)N=C(SCc2ccc(F)cc2)c2ccccc2N1 | -3% | 1%
C=CCNc1sc(C(=O)c2ccccc2)c(N)c1C#N | -6% | -7%
Cc1cccc(Nc2nnc(SCC(=O)Nc3cccc(S(=O)(=O)N4CCCCC4)c3)s2)c1 | -3% | 13µM*
CC1Cc2cc(S(=O)(=O)CCC(=O)Nc3ccc(Cl)cc3F)ccc2N1C(=O)C1CC1 (configuration not stated) | -2% | -12%
COc1ccc(C(=O)N2CCC3(CCN(Cc4nccs4)CC3)CC2)cc1 | 3% | -2%
Fc1ccc(Nc2nc(SCc3ccccc3F)nc3ccccc23)cc1 | -5% | -8%
CCOC(=O)c1c(C)[nH]c(CCC(=O)NCc2cc(Br)ccc2OC)c1C | -3% | -13%
COc1ccc(/C=N/Nc2ccccc2)cc1Cn1nc(C)c([N+](=O)[O-])c1C | 3% | 13µM*
Cc1cc2oc(=O)cc(-c3ccccc3)c2c(C)c1-c1ccc(C(F)(F)F)cc1 | -8% | u
